Values joined by “and” are separate entries in the source; they are usually repeats but may differ in a detail not shown here. Equal values may be shown once. The whole screen tested about 300,000 compounds, of which about 37,000 (12%) were called active. Shown is part of a subset that was picked to be rich in actives. A number with no mark means an inactive call. Rule as the data show it: active = max response mostly above about 13% (no sharp cut-off); inactive = mostly below about 14%.

The nature of the experiment: Cycloheximide Counterscreen for Small Molecule Inhibitors of Shiga Toxin. Also: read at 38.3 µM for the half of the compounds with a filed dose; 0% is about no effect. Particulars: cell reporter, cycloheximide protein synthesis inhibition counterscreen; active compounds read high.
Consider `CC(NC(=O)c1cccc2ccccc12)c1ccc2c(c1)CCCC2` (centres undefined), for which the max response was -1.47%.
Under `COc1cc(C(=O)N/C(=C\c2cn(C)c3ccccc23)C(=O)N2CCOCC2)cc(OC)c1OC` stands -5.05%.
Turning to `Cc1cc2oc(=O)cc(CN(C)Cc3ccc(OC(F)F)cc3)c2cc1Cl`, the max response was -1.16%.
With `O=C(Nc1nccs1)c1cc(S(=O)(=O)N2CCOCC2)c(Cl)cc1Cl`, the max response was -3.9%.
Under `COc1cc(/C=N/O)ccc1OCc1ccc([N+](=O)[O-])cc1` stands 88.7% (active); under `O=[N+]([O-])c1cc(S(=O)(=O)Nc2cccc(Cl)c2)ccc1N=Nc1c(O)[nH]c2ccccc12`, -1.65%.
The result for `O=C(CC12CC3CC(CC(C3)C1)C2)Nc1ccc2c(c1)COC2=O` reads -2.75%; that for `O=C(CSc1nnnn1-c1ccc(O)cc1)c1ccc(F)cc1`, 23.5% (active); that for `CC(=O)N/C(=N/c1nc(C)cc(C)n1)Nc1ccc(F)cc1F`, -4.27%.
Turning to `COc1ccc(CCNC(=O)CN2C(=O)CCSc3ccccc32)c(OC)c1`, the max response is -1.78%.
With `CCOC(=O)C1(Cc2ccc(Cl)cc2)CCN(C(=O)C2=NNC(=O)CC2)CC1`, the max response is 10.1% (active).
For `O=c1cc(C(F)(F)F)[nH]c(=O)n1C1CCCCC1`, the max response is 6.49%.
The result for `O=C(NC1CC1)c1ccc2c(c1)NC(=O)c1ccccc1S2` reads 0.906%; that for `COc1ccccc1C(=O)N(Cc1ccc(C)o1)C1CCS(=O)(=O)C1` (centres undefined), 1.49%.
Under `O=C(CCl)Nc1cccc(CP(=O)(c2ccccc2)c2ccccc2)c1` stands -1.7%; under `CC(C)(C)c1cc(P(=O)(c2ccccc2)c2ccccc2)ccc1O`, 0.647%.
The result for `O=C(O)c1ccc(NC(=O)c2ccc(COc3ccc(Cl)cc3)o2)cc1` reads 2.26%.
`CCOc1cc(CNn2c(C)nnc2SCC(=O)NC(C)(C)C)ccc1OCC(=O)NC(C)(C)C`: the max response is -1.88%.
On to `Cc1cccc(NC(=O)NC2(C)CCS(=O)(=O)C2)c1` (centres undefined), for which the max response was 1.38%.
Under `Cc1ccc(-c2cc(C(=O)NCc3cn(C)nc3C)c3cc(Br)ccc3n2)cc1` stands 13.1% (active).
Consider `CN(C)CCCN=Cc1c(O)n(Cc2ccco2)c(=O)[nH]c1=O`, for which the max response was 8%.
With `Cc1ccc(-c2noc(CSc3nnc(-c4ccccc4)n3C)n2)cc1`, the max response is -0.58%.
The result for `COc1ccc(OCCCCN2CCC(C)CC2)cc1` reads -5.4%; that for `COc1ccc(C2=Nc3cc(C)ccc3OC2)cc1`, 33.1% (active).
Under `CCOc1ccc(C(CCc2ccccc2)NC(=O)c2ccc(OC)c(OC)c2)cc1OCC` (centres undefined) stands 7.29%.
`O=C(COc1ccc2c3c(c(=O)oc2c1)CCC3)NC1CCCCC1`: the max response is 1.97%.
Under `Cc1ccc(CNC(=O)C2(C(F)(F)F)C/C(=C\Cc3ccccc3)CCCO2)o1` (centres undefined) stands -3.33% and -3.22%; under `CC(CN1CCOCC1)OC(=O)c1ccc(Cl)cc1Cl` (centres undefined), 20.3%; under `CC(=O)C1=C(C)NC(=O)NC1c1ccc2c(c1)OCO2` (centres undefined), 0.903%.
Under `O=C(c1cc2ccccc2o1)N1CCN(Cc2ccccc2)CC1` stands 20.5% (active).
Take `COC(c1ccccc1)(c1ccccc1)C(Oc1nc(C)cc(C)n1)C(=O)O` (centres undefined): the max response was -1.54%.
For `O=C(c1cc(C(=O)N2CCN(c3ccc(F)cc3)CC2)cc([N+](=O)[O-])c1)N1CCN(c2ccc(F)cc2)CC1`, the max response was 1.24%.
Consider `O=C(c1ccc(F)cc1)N1CCCC(c2nc(-c3cccs3)no2)C1` (centres undefined), for which the max response was 20.3%.
Consider `COc1cccc(CNC(=O)CCC2CCCN(C(=O)c3ccoc3C)C2)c1` (centres undefined), for which the max response is 5.76%.
For the compound `COc1ccccc1S(=O)(=O)c1c(C)cc(C)[nH]c1=O`, the max response is -6.18%.
On to `CCc1ccc(NC(=O)CN2C(=O)COc3ccc(S(=O)(=O)N4CCCC4)cc32)cc1`, for which the max response is -7.9%.
Under `O=c1[nH]n(-c2ccc([N+](=O)[O-])cc2)c(=O)c2ccccc12` stands -2.65%; under `O=C1CCN(CCc2ccccc2)CCN1CCOc1ccccc1`, 10.9% (active).
For `CC1=CCC2C(=O)N(c3cccc(C(=O)NC(C)c4ccccc4)c3)C(=O)C2C1` (centres undefined), the max response was -2.5%.
As for `O=C(c1ccc(Cl)cc1)c1cnc(Nc2ccccc2)s1`, the max response is 8.33%.
With `CCN(CC)c1ccc(C(=O)Nn2c(C)nc3ccccc3c2=O)cc1`, the max response is -2.07%.
The result for `C/C(=N\NC(=O)c1nc(C)cc(C)n1)c1ccccc1` reads 31.4% (active); that for `CCCOc1ccc(/C(O)=C2/C(=O)C(=O)N(CCN(C)C)C2c2ccc(OC)c(OC)c2)cc1` (centres undefined), 5.75%.
Regarding `O=C(COC(=O)c1ccc(F)cc1)Nc1nc2ccc([N+](=O)[O-])cc2s1`, the max response was 0.781%.
For `Cc1cc(C)c2c(-c3ccc(F)cc3)c(C#N)c(=O)n(C)c2n1`, the max response was -4.22%.
`Cc1ccccc1CN1CCNC(=O)C1CC(=O)NCCC1=CCCCC1` (centres undefined): the max response is -4.14%.
With `O=C(COc1ccc(-n2cnnn2)cc1)Nc1ccccc1Cl`, the max response was 9.71%.
Under `Cn1cccc1Cc1nnc(SCC(=O)NCc2ccc3c(c2)OCO3)n1CCc1ccccc1` stands 1.14%; under `CCOC(=O)CSc1nnc(NC(=O)C2CC(=O)N(c3ccc(F)cc3)C2)s1` (centres undefined), 4.08%.
The result for `Cc1cccc(CS(=O)(=O)c2ncc(Cl)c(C(=O)Nc3ccc(F)cc3)n2)c1` reads 30.3% (active); that for `COc1cccc(NC(=O)Cn2cnc3sc(C)c(S(=O)(=O)N4CCN(C)CC4)c3c2=O)c1`, -1.26%.
The result for `COc1ccc(C2=NN(C(=O)c3cccnc3)C(c3ccccc3)C2)cc1` (centres undefined) reads -5.54%; that for `Cc1ccc(-n2nc3c(=O)n(C(C)C(=O)NCc4ccc5c(c4)OCO5)nc(C)c3c2C)cc1` (centres undefined), 7.33%.
As for `CCOc1ccccc1NC(=O)NC1CCCCCCC1`, the max response is 10.6%.
The result for `C=C1CCN(Cc2ccc(OC)cc2)S(=O)(=O)c2ccccc21` reads 12.8%; that for `O=C(N/N=C/c1cccnc1)c1cc2ccccc2cc1O`, 35.6% (active); that for `COc1cccc(NC(=O)CN2CCN(CC(=O)Nc3ccccc3Cl)CC2)c1`, -0.686%.
Under `O=C(OCC1O[C@@H](OC(=O)c2cc(O)c(O)c(O)c2)[C@@H](OC(=O)c2cc(O)c(O)c(O)c2)[C@@H](OC(=O)c2cc(O)c(O)c(O)c2)[C@@H]1OC(=O)c1cc(O)c(O)c(O)c1)c1cc(O)c(O)c(O)c1` (some centres undefined) stands -3.49%; under `C=CCOC(=O)C(=C)C`, -1.88%.
The result for `O=C(NCCc1ccccc1Cl)C1CCC(=O)N(CCCc2ccccc2)C1` (centres undefined) reads -1.41%; that for `CCOC(=O)/C(=N\Nc1ccccc1Cl)N(C)C1CCS(=O)(=O)C1` (centres undefined), -5.92%.
For the compound `CNC(=S)NNC(=O)c1sccc1OCc1ccccc1`, the max response is -0.196%.
Under `Oc1ccc(Cl)cc1C1C=C(c2ccc3c(c2)OCO3)NC(c2ccc(F)c(Br)c2)N1` (centres undefined) stands 50.7% (active); under `Cc1sc2ncn(CC(=O)NCCN(C)C)c(=O)c2c1S(=O)(=O)N1CCC(C)CC1`, 7.86%.
The result for `COc1ccc2[nH]c(C(=O)N/N=C/c3cc(OC)c(OC)c(OC)c3)cc2c1` reads 13.6%; that for `O=[N+]([O-])c1ccccc1S(=O)(=O)Nc1cccc2cccnc12`, 10.3% and 10.1% and -3.71%; that for `Cc1ccccc1N1CCN(C2CCCN(C(=O)c3ocnc3C)C2)CC1` (centres undefined), 1.48%.
Under `CN(C)/C(CN1CCCCC1)=C1\N=C(c2ccccc2)OC1=O` stands -3.11%; under `O=C(/C=C/c1ccc(OCc2c(F)cccc2Cl)cc1)N1CCOCC1`, 27.3% (active); under `COc1ccc(C(=O)O/N=C(\N)Cc2ccc(Cl)cc2Cl)cc1OC`, 4.82%.
Regarding `CCn1c(CC(=O)Nc2ccccc2)nnc1SCC(=O)N1CCOCC1`, the max response was -2.97%.
Under `O=c1ccc2cc(S(=O)(=O)Nc3ccccc3F)ccc2o1` stands -3.48%; under `COc1ccc(C(=O)Nc2ccc(-n3nncc3C(C)(C)C)cc2)cc1`, 48% (active); under `COc1ccc(Nc2nc(-c3cccnc3)nc3ccccc23)cn1`, -4.67%.
For the compound `O=C(NCc1cccc(C(F)(F)F)c1)c1cccc(S(=O)(=O)N2CCN(Cc3ccccc3)CC2)c1`, the max response is -5.35%.
As for `c1csc(-c2nc(-c3ccncc3)no2)c1`, the max response was 29.3% (active).
Regarding `OC(c1ccccc1)C(CN1CCOCC1)c1ccccc1` (centres undefined), the max response is 6.46%.
Under `Cc1ccc(OCC(=O)Nn2cnc3ccccc32)cc1` stands 8.71%; under `Cc1ccc2occ(/C=N/NC(=O)c3ccccc3C)c(=O)c2c1`, 9.31%; under `COc1ccc(C=Nc2cccc3ncccc23)cc1`, 5.61%.
Under `O=C1c2ccccc2C(Nc2ccc3c(c2)OCCO3)N1Cc1ccco1` (centres undefined) stands 86.7% (active).
Turning to `O=C(NC1CCN(Cc2ccccc2)CC1)c1ccccc1F`, the max response is -5.27%.
Consider `CCN(C(=O)COC(=O)c1ccc(COc2ccc3c(C)cc(=O)oc3c2)cc1)C1CCS(=O)(=O)C1` (centres undefined), for which the max response is 21.1% (active).
The result for `Cc1ccc(NNC(=O)C2CCC2)cc1C` reads -2.16%.
The result for `CC(=O)OC(C(=O)NC1CCCCC1)c1ccccc1` (centres undefined) reads -1.59%; that for `O=C(COc1cccc(F)c1)Oc1ccc(C(=O)c2ccccc2)cc1`, 15.6%; that for `CC(C)n1c(=S)[nH]c2cc(C(F)(F)F)ccc21`, 12.9%.
The result for `O=C(OCc1ccc(Br)cc1)c1cccc(-c2nnc(-c3ccccc3)o2)c1` reads 13.9%.
As for `Cc1ccc(N2CCN(/N=C/c3cccs3)CC2)cc1`, the max response is 7.5%.
Under `COc1ccc(OC)c(C2C3=C(N=c4s/c(=C\c5cccc(O)c5)c(=O)n42)c2ccccc2CC3)c1` (centres undefined) stands -1.53%.
The result for `COc1ccc(CCNC(=O)c2cnc(Cl)c(Cl)c2)cc1` reads 6.51%; that for `CCC(C)(C)C1CCC(=NNC(=O)c2ccc(Br)o2)CC1` (centres undefined), 44.3% (active).
Under `CC(=O)c1cc(-c2ccccc2)n(CC(=O)NC2CCCCC2)c1C` stands -3.63%.
On to `Cc1ccc2[nH]c3c(=O)n(CC(=O)NCCc4ccc(Cl)cc4)ncc3c2c1`, for which the max response is 4.22%.
